An excerpt weighted towards active compounds, which were near 7.6% of everything screened.
MCF10A rereplic – DNA re-replication induction in MCF 10a cells; 350,000 compounds, 2.9% hits; MCF 10A DNA re-replication, Hoechst nuclear intensity, 48 h; Potency, µM (top dose mostly 46.1 µM), without a hit: at the top dose activity, positive = re-replication, hits mostly activators; note: potency is the fitted concentration of half-maximal effect; % of control where 0% means no effect; nearly all actives have a fitted effect of over 50% in size
KCNH2 3.1 block – KCNH2 3.1 (human) potassium channel inhibition. U2OS KCNH2 3.1, thallium flux FluxOr; active compounds read low. activity change, % (tested at about 1.8 µM). 340,000 compounds, 0.95% hits;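 active = maximum activity change below -70%; inconclusive = maximum activity change from -70% to -50%; inactive = maximum activity change above -50%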;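 note: thallium influx rate constant from kinetic fluorescence after stimulation buffer; % is set by controls: 0 for no effect and ±100 for the full control effect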
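Thallium flux via FluxOr fluorescence (Red40 quencher, 45 min loading) in U2OS cells virally expressing the KCNH2 3.1 isoform (1.77 x 10^8 /mL virus, overnight at 37 C). Rate constants from 2-min kinetic reads post-stimulation, normalised to positive and negative controls.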
KB-V1 MDR tox – KB-V1 MDR subline cytotoxicity; KB-V1 MDR cells viability, CellTiter-Glo, 72 h; Potency, µM (top dose mostly 46.1 µM), usual class: cytotoxic; 400,000 compounds, 3.4% hits; AID 1347076; note: potency is the fitted concentration of half-maximal effect; % is set by controls: 0 for no effect and ±100 for the full control effect; nearly all actives have a fitted effect of over 60% in size
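Cytotoxicity via CellTiter-Glo luminescence after 72 h compound exposure at 37 degrees C. Cells: drug-selected KB-V1 line, DMEM phenol-red free plus 10% FBS. Compounds tested at multiple concentrations; normalized data fitted to concentration-effect curves.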
SW480 rerep – inducers of DNA re-replication in SW480 colon cancer cells; SW480 DNA re-replication, Hoechst DNA content imaging, 48 h; Potency, µM (highest dose often 46.1 µM), for the others: at the top dose re-replication activation, usual class: activators; 340,000 compounds, 1.8% hits; note: potency is the fitted concentration of half-maximal effect; % of control where 0% means no effect; nearly all actives have a fitted effect of over 55% in size
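DNA re-replication was detected as more nuclei of elevated Hoechst intensity after 48 hr exposure to compound (23 nL pinned per well of 250 cells).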
KCNH2 WT inh – blocks the wildtype human KCNH2 potassium channel; activity change, % at 1.84 µM; AID 720551; 340,000 compounds, 0.37% hits; Q12809; U2OS, BacMam KCNH2, thallium flux FluxOr; active compounds read low;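 active = maximum activity change below -70%; inconclusive = maximum activity change between -70% and -50%; inactive = maximum activity change above -50%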; note: % is set by controls: 0 for no effect and ±100 for the full control effect
Target sequence (Q12809 whole entry, looked up): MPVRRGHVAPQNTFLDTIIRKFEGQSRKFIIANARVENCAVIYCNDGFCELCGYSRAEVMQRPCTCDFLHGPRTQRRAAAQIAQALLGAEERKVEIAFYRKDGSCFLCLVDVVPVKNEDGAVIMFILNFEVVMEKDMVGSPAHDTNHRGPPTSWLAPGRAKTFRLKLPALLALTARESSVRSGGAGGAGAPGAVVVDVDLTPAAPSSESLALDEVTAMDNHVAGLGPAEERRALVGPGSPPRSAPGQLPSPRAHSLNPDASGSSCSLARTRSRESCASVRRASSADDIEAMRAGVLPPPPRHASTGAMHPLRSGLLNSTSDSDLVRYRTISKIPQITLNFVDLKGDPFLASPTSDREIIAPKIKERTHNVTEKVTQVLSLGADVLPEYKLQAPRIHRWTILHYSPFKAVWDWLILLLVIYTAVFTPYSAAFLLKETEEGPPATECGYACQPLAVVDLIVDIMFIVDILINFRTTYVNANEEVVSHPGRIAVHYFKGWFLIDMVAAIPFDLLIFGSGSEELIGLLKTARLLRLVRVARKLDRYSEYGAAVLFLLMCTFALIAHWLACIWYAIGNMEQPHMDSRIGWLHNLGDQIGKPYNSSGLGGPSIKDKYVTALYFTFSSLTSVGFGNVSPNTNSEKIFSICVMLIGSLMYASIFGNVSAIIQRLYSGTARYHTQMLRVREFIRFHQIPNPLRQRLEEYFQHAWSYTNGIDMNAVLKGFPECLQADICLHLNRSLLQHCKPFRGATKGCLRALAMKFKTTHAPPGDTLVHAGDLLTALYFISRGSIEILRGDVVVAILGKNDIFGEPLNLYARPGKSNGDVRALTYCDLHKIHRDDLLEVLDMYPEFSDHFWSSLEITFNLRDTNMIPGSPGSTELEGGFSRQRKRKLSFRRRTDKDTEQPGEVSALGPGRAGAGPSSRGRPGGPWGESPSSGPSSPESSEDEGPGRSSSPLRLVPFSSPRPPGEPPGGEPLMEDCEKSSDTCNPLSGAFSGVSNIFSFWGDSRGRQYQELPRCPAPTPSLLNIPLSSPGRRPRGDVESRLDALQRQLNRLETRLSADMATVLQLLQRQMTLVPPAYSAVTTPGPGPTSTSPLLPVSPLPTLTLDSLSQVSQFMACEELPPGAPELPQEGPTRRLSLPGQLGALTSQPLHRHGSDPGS
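U2OS cells were transduced with wild-type KCNH2 virus (2.03 x 10^8 / mL) for 4 h at room temperature, then cultured overnight at 37 C. Thallium flux was read with FluxOr dye. Rate constants were normalized to DMSO controls.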
KB-3-1 cytotox – KB-3-1 parental cell cytotoxicity | KB-3-1 viability, CellTiter-Glo ATP luminescence, 72 h | Potency, µM (highest dose often 46.1 µM), hits mostly cytotoxic | 400,000 compounds, 1.4% hits | AID 1347075; note: potency is the fitted concentration of half-maximal effect; % is set by controls: 0 for no effect and ±100 for the full control effect; nearly all actives have a fitted effect of over 60% in size
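72 h, 37 °C compound treatment of KB-3-1 parental cells; CellTiter-Glo added, 10 min, luminescence read. Data corrected against DMSO-only plates and normalized before curve fitting.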
The depositor's hits bear a star; i = inactive; ? = inconclusive; . = no result given; [ ] = dose if it differs, or a comment. Unless noted, calls come from the whole dose curve; as a rule, active = well fitted curve in the direction sought with a large enough effect; inconclusive = small, poorly fitted or top-dose-only effect, or another doubt; inactive = no such curve, though single readings can be large; an effect the other way counts as inactive or inconclusive.

SMILES	MCF10A rereplic	KCNH2 3.1 block	KB-V1 MDR tox	SW480 rerep	KCNH2 WT inh	KB-3-1 cytotox
CCN(C(=O)CCc1nc(-c2ccc(C)cc2)no1)c1cc(C)ccc1C	.	.	i	.	.	i
CCN(CC)S(=O)(=O)c1cccc(C(=O)/C=C2/N(C)c3ccccc3C2(C)C)c1	18µM*	.	i	21µM*	-11	i
CCOC(=O)N1CCN(C(=O)CS(=O)(=O)c2cn(Cc3ccccc3C)c3ccccc23)CC1	2%	12	?	0%	7	i
CC(C)(C)CC(=O)NCCc1csc(-c2ccccc2)n1	6%	-6	i	3%	1	i
COc1ccc(CNS(=O)(=O)c2ccc(-c3cc(C)no3)cc2)cc1	4%	-5	i	?	-2	i
Cc1ccc2nc(N3CCN(Cc4nnnn4C4CCCC4)CC3)c(C#N)cc2c1	?	-2	21µM*	-6%	-3	i
CCOC(=O)c1ccc(Nc2ncnc3ccc(C)cc23)cc1	?	-3	i	4%	5	?
COc1cc(CNCCCN2CCOCC2)c(Br)cc1OCC(=O)Nc1ccccc1C	15µM*	1	i	?	-2	i
COc1cccc(N2CCN(Cc3nnnn3C3CCCCC3)CC2)c1	0%	-11	23µM*	1%	i	i
CC[n+]1c(/C=C2\C=C(C)CC(C)(C)C2)sc2ccccc21	?	-24	i	?	5	i
O=C(CCS(=O)(=O)c1cccc2nonc12)N1CCN(c2ccc(F)cc2)CC1	30%	-9	23µM*	-3%	7	i
O=S(=O)(c1ccccc1)N1CCC(O)(CSc2ccc(Cl)cc2)CC1	?	-3	23µM*	4%	-4	?
Cc1ccc(Cl)c(NC(=O)COC(=O)c2ccccc2C(=O)c2ccc(Cl)c([N+](=O)[O-])c2)c1Cl	2.6µM*	-16	i	3.7µM*	-8	?
CCOc1ccc(S(=O)(=O)NC(C)C(=O)NCc2ccccn2)cc1 (centres undefined)	4%	-9	i	1%	-6	i
CCOC(=O)C1(CCOc2ccccc2)CCN(Cc2cccc3c2OCO3)CC1	?	-26	?	?	35	?
Cc1ccccc1-n1nnnc1Sc1nnnn1-c1ccccc1	15µM*	0	?	?	4	?
N=c1c2c(ncn1Cc1ccco1)Oc1ccc3ccccc3c1C2c1ccccc1 (centres undefined)	16µM*	-15	7.3µM*	?	12	?
O=c1[nH]c(SCc2ccccc2)nc2c1sc1ccccc12	0%	-3	i	-2%	2	i
CN(C)C=NC(=O)c1ccc(N2CCN(c3ncc(C(F)(F)F)cc3Cl)CC2)cc1	15µM*	?	i	-1%	-18	i
O=C(CCNc1ccccc1)c1cccc([N+](=O)[O-])c1	3.7µM*	-8	i	8.2µM*	-16	i
COc1ccc(/C=N/NC(=O)c2cc3c(ccc4ccccc43)o2)cc1OC	16µM*	0	?	?	3	?
O=C(CSc1ncn[nH]1)Nc1ccccc1Sc1ccccc1	20%	8	15µM*	0%	-20	i
COC(=O)c1ccc(CSc2nnc(-c3ccncc3)n2Cc2ccccc2)o1	?	-173*	i	-4%[9.22 µM]	-199*	i
Cc1ccccc1S(=O)(=O)NCC1CCCO1 (centres undefined)	-12%	6	i	26µM*	-7	i
O=C(Cn1ncn2c(cc3ccccc32)c1=O)NCCCc1ccccc1	9%	-6	i	?	-3	i
SMILES	MCF10A rereplic	KCNH2 3.1 block	KB-V1 MDR tox	SW480 rerep	KCNH2 WT inh	KB-3-1 cytotox
COc1cccc(C(=O)NC(C)C(c2cccs2)N2CCN(C)CC2)c1 (centres undefined)	1%	-72*	i	-1%	-5	i
CCOC(=O)Cn1c(=O)c2c(nc(N3CCOCC3)n2C)n(C)c1=O	-2%	1	i	-1%	8	i
O=C(c1ccc(S(=O)(=O)N2CCOCC2)cc1)N1CCN(c2ccccn2)CC1	1.5µM*	-3	i	-39%	-17	i
O=C(CCc1ccccc1)NNC(=S)NC(=O)c1ccccc1	3.3µM*	2	?	3.7µM*	-22	i
CCOc1cc(-c2ccc(OC(=O)c3ccc(OC)cc3)c(OC)c2)cc(=O)c2c(C)oc(C)c12	.	.	?	.	.	i
CC(=O)c1ccc(N2CCN(S(=O)(=O)c3c(C)nc4sc(C)cn4c3=O)CC2)cc1	.	.	i	.	.	i
Cc1cc(C)cc(NC(=O)c2ccc(CN3CCc4ccccc4C3)cc2)c1	21µM*	-20	?	-2%	22	?
COC(=O)c1cc(-c2cc(OC)ccc2OC)nc2c1c(=O)n(C)c(=O)n2Cc1ccccc1	6.5µM*	2	?	2.3µM*	-7	i
Cc1cccc(-n2c(SCC(=O)Nc3ncc(Cl)cc3Cl)nc3ccccc32)c1	15%	-21	?	?	9	2.9µM*
CN1C(=O)C(=O)/C(=C(/O)c2ccc(Br)cc2)C1c1ccc(F)cc1 (centres undefined)	-13%	-2	i	-102%	12	i
OC1C(O)C(O)C(O)C(O)C1O (centres undefined)	-1%	-2	i	-11%	0	i
Cc1ccsc1C(=O)Nc1ccc(OCc2ccccc2)cc1	1%	-25	i	-4%	1	i
C=C1C=C(C(F)F)n2ncc(C(=O)NCc3ccccc3OC)c2N1	.	.	i	.	.	i
COc1ccc(Cl)cc1NC(=O)c1cc(S(=O)(=O)N2CCC(C)CC2)cn1C	.	.	i	.	.	i
O=C(NCCCN1CCOCC1)c1ccc(Cl)cc1	-4%	.	.	-4%	.	.
COC(=O)c1cc2c(n1S(=O)(=O)c1ccc(C)cc1)C(=O)C(=O)c1[nH]cc(C(=O)OCc3ccccc3)c1-2	8%	.	7.3µM*	?	-21	3.3µM*
